Experimental data: the supplement of paper PMC13380429

Tested on: Vero E6 infected with SARS-CoV-2
Test: inhibition of SARS-CoV-2 cytopathic effect; higher = more antiviral protection, active = above 15
Conditions: 48 h

Measured: inhibition of SARS-CoV-2 cytopathic effect

O=C1NCN(c2ccccc2)C12CCN(CC1COc3ccccc3O1)CC2 (stereo not given) [spiroxatrine]
inactive: 1 nM -0.76% | 8.33 nM 0.74% | 100 nM 1.03% | 833.33 nM 0.28% | 10000 nM 0.38%

O=C(O)c1cc2occc2[nH]1
inactive: 1 nM -2.55% | 8.33 nM -2.94% | 100 nM -2.08% | 833.33 nM -2.97% | 10000 nM -2.87%

COc1c(-c2ccc3cc(NS(C)(=O)=O)ccc3c2)cc(-n2ccc(=O)[nH]c2=O)cc1C(C)(C)C [dasabuvir]
inactive: 1 nM 1.02% | 8.33 nM -0.41% | 100 nM 0.27% | 833.33 nM 1.41% | 10000 nM 2.61%

Cc1c(-c2cnccn2)ssc1=S [oltipraz]
inactive: 1 nM 1.51% | 8.33 nM 4.72% | 100 nM 3.49% | 833.33 nM 5.97% | 10000 nM 0.75%

CC(C)(C)CC(C)(C)c1ccc(OCCOCC[N+](C)(C)Cc2ccccc2)cc1 [benzethonium]
inactive: 1 nM -8.35% | 8.33 nM -10.6% | 100 nM -12.9% | 833.33 nM -9.21% | 10000 nM -15.1%

CS(=O)(=O)N1CCc2c(-c3cnc(N)nc3)nc(N3CCOCC3)nc21
inactive: 1 nM -2.71% | 8.33 nM 1.07% | 100 nM 1.27% | 833.33 nM -3.9% | 10000 nM -8.89%

O=C1C[C@@]2(C(=O)N1)C(=O)N(Cc1ccc(Br)cc1F)C(=O)c1cccn12 [ranirestat]
inactive: 1 nM 0.68% | 8.33 nM 1.21% | 100 nM 2.23% | 833.33 nM 3.78% | 10000 nM 1.01%

Cc1cccc(/C=N/Nc2cc(N3CCOCC3)nc(OCCc3ccccn3)n2)c1
active: 100 nM 26.8% | 833.33 nM 20.4% | 10000 nM 19.1%
inactive: 1 nM 0.81% | 8.33 nM 1.56%

O=C(Nc1cc(C(F)(F)F)cc(C(F)(F)F)c1)c1cc(Cl)ccc1O [IKK-2-inhibitor-V]
inactive: 1 nM -4.92% | 8.33 nM -2.65% | 100 nM 1.55% | 833.33 nM 10.7% | 10000 nM 4.63%
